Bioassay records (PubChem BioAssay)
A selection: hits, their analogues and other compounds. The true share with any hit is near 4.6%.
TRHR agonist-1 = agonists of human TRH receptor; P34981; TRHR cells, calcium flux fluo-8, FDSS agonist mode; activation, % at 2 µM; actives 0.18% (n = 360,000); in the data active means activation above about 30%
Target sequence (P34981 whole entry, looked up): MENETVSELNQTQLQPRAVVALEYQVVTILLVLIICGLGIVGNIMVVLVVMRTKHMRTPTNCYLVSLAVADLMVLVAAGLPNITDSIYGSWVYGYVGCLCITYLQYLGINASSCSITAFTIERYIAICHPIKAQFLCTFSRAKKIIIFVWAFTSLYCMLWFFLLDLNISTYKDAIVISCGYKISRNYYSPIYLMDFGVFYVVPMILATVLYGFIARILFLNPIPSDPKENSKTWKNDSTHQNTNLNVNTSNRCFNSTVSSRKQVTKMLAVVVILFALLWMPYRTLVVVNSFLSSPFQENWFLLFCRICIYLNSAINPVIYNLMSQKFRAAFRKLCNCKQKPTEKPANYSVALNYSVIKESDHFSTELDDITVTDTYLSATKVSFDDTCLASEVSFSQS
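Read-out: compound-evoked intracellular calcium rise in TRHR cells, fluo-8 dye, kinetic FDSS fluorescence at 1 s/cycle following a 10-cycle baseline. Cells cultured overnight before dye loading (30 min–1.5 h, RT).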
D1 potentiator = human D1 dopamine receptor positive modulation. AID 504651. potentiation, % at 10 µM. actives 0.036% (n = 360,000). HEK293 TREx D1 cells, calcium flux, dopamine EC20 potentiation. P21728; in the data active means potentiation above about 30%
D1 antag = human D1 dopamine receptor antagonism. AID 504652. HEK293 TREx D1 cells, calcium flux, dopamine EC80; stronger effect = lower value. activity change, negative = inhibition, % at 10 µM. P21728. actives 3.2% (n = 360,000); in the data active means activity change below about -30%
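Compound effects on dopamine-evoked calcium signalling were measured in tetracycline-induced HEK293 Trex D1 cells. Dopamine at EC80 followed a 180 s compound pre-read, and fluorescence was tracked kinetically for 180 s more.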
TRHR enhancer-1 = allosterically enhances the human TRH receptor | TRHR cells, fluo-8 calcium fluorescence, EC20 TRH enhancement | enhancement, % at 2 µM | actives 0.66% (n = 360,000) | AID 493056; in the data active means enhancement above about 30%
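TRHR-expressing cells loaded with fluo-8 calcium dye were read kinetically (ex 480/em 530) during compound addition, then stimulated with an EC20 of TRH (10 nM final). Enhancement of the Gq-mediated intracellular calcium response was scored.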
D1 ag = human D1 receptor agonism; activation, % at 2 µM; HEK293 T-REx D1 cells, calcium flux, agonist mode; actives 1% (n = 360,000); P21728; in the data active means activation above about 30%
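Agonism was scored from calcium flux recorded over 180 s (1 read/s) after pintool compound addition, following a 10-cycle baseline. Cells were inducible force-coupled HEK293 TREx D1, plated overnight at 30 C and loaded with no-wash calcium dye.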
TRHR enhancer-2 = confirmation of human TRH receptor allosteric enhancers; activity change, negative = inhibition, % at 46.1 µM; 970 tested, under 10 active; shares compounds with TRHR enhancer-1; TRH receptor cell assay, enhancer confirmation qHTS;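 further: compound effect scored on response to added TRH at EC20 of 10 nM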
TRHR agonist-2 = confirmation of human TRH receptor agonists; shares compounds with TRHR enhancer-1; TRHR-expressing cells, agonist activation read-out; Potency, µM (titrated, usually from 46.1 µM), usual class: activators; actives 8% (n = 970); AID 493078; further: nearly all actives have a fitted effect of over 75% in size
Large screens that a line does not name were inactive (follow-up assays come after a bar, where shown); ! = a repeat was not active. Unless noted, the call rests on the fitted dose curve; in most records, active means well fitted curve in the direction sought with a large enough effect; inconclusive means small, poorly fitted or top-dose-only effect, or another doubt; inactive means no such curve, though single readings can be large; an effect the other way counts as inactive or inconclusive.

CCCN1CC(=O)N2C(c3cccc(OC)c3OC)c3[nH]c4ccccc4c3C[C@H]2C1=O (stereo partly specified)	none
CCOC(=O)c1c(NC(C)=O)c2c3c(sc2n1Cc1ccc(Cl)cc1)CCCC3	none
Cc1ccc2c(NC(=O)c3ccco3)cccc2n1	TRHR enhancer-1 41.8 | TRHR enhancer-2 inactive | TRHR agonist-2 inactive
N#CNC(=Nc1cccc(C(F)(F)F)c1)SCc1ccc(C(=O)O)cc1	TRHR enhancer-1 46.5 | TRHR enhancer-2 inactive | TRHR agonist-2 inactive
CCOc1ccccc1C(=O)Nc1ccc(S(=O)(=O)Nc2ncccn2)cc1	none
NC(=O)C1(N2CCCCC2)CCN(C(=O)Nc2ccc(C(F)(F)F)cc2)CC1	none
Cc1ccccc1-c1nc(CS(=O)(=O)CC(=O)N2CCOCC2)c(C)o1	none
O=C(Nc1nnc(SCc2ccc(F)cc2)s1)C1=COCCO1	TRHR enhancer-1 43 | TRHR enhancer-2 inactive | TRHR agonist-2 inactive
CCOCCCNC(=O)C(c1ccccc1)N1Cc2ccccc2C1=O (stereo unspecified)	none
CCC(C)c1ccc(NC(=O)COC(=O)c2nc3nccc(C)n3n2)cc1 (stereo unspecified)	none (no result: D1 antag)
CCOC(=O)N1CCc2c(sc3c2c(=O)n(-c2ccc(CC)cc2)c(=O)n3CC(=O)Nc2ccc(C)cc2)C1	none
COc1ccccc1C(=O)NNC(=O)c1ccc(NS(=O)(=O)c2cccs2)cc1	none
C=CCn1cc(C(=O)N2CCN(C)CC2)c(=O)c2cc(S(=O)(=O)N(CC)CC)ccc21	TRHR enhancer-1 52.8 | TRHR enhancer-2 inactive | TRHR agonist-2 inactive
Cc1ccc(N2C(=O)C3C(C2=O)N2C(c4cccs4)C4C(=O)N(c5ccc(C)cc5)C(=O)C4N2C3c2cccs2)cc1 (stereo unspecified)	none
COc1ccc(C2c3c(-c4ccccc4O)n[nH]c3C(=O)N2CCc2ccccc2)cc1 (stereo unspecified)	none
CCn1cc(C(=O)O)c(=O)c2cnc(N3CCN(C(=S)Nc4ccccc4C(F)(F)F)CC3)nc21	none
CCCCCC(=O)N/N=C/c1ccccc1[N+](=O)[O-]	none
Cc1cc(C)c2c(n1)nn1c(NCCCN(C)C)cc(C)nc21	TRHR enhancer-1 57.4 | TRHR enhancer-2 inactive | TRHR agonist-2 inactive
O=C(N/N=C/c1c(O)n(-c2ccc(Cl)cn2)c(=O)c2ccccc12)c1ccncc1	TRHR agonist-1 38, D1 ag 45 | TRHR enhancer-2 inactive | TRHR agonist-2 21µM
CCCC12CN3CC(C)(CN(C1)C3c1cn(C)c3ccccc13)C2=O (stereo unspecified)	none
CC(C)(C)c1ccc(-c2noc(CCC(=O)Nc3cccc(Cl)c3)n2)cc1	none
COC(=O)c1ccc(CNCC(O)COc2ccc(-c3ccccc3)cc2)cc1 (stereo unspecified)	none
O=S(=O)(c1ccccc1)N1CCN=C1SCc1cccnc1	none
S=C(Nc1ccc(Br)cc1)N1CCCC1	TRHR enhancer-1 41 | TRHR enhancer-2 inactive | TRHR agonist-2 inactive
COc1cc(C2SCC(=O)N2CCN2CCCCC2)ccc1O (stereo unspecified)	none
CC1=NN(c2ccccc2)C(=O)/C1=C/c1cccs1	none | TRHR enhancer-2 inactive | TRHR agonist-2 inactive
CCc1nnc(NC(=O)CCC(=O)N2CCN(Cc3cc(Cl)ccc3OC)CC2)s1	TRHR enhancer-1 64.0 | TRHR enhancer-2 inactive | TRHR agonist-2 inactive
Cc1ccc(NC(=O)NN2CCN(C)CC2)cc1C	TRHR enhancer-1 41 | TRHR enhancer-2 inactive | TRHR agonist-2 inactive
COc1cc(C(=S)N2CCOCC2)ccc1OC(=O)c1cccc(C)c1	TRHR enhancer-1 49 | TRHR enhancer-2 inactive | TRHR agonist-2 inactive
COc1ccc(-c2nc(CSc3nncn4c3cc3oc(C)cc34)c(C)o2)cc1	none
CCOc1ccc(S(=O)(=O)N2CCN(c3ccc(OC)cc3)CC2)c2cccnc12	TRHR enhancer-1 43.7 | TRHR enhancer-2 inactive | TRHR agonist-2 inactive
Cc1ccc(-n2ncc(C(=O)NCCCN3CCCCC3)c2C2CCN(C(=O)OC(C)(C)C)CC2)cc1	none
